Here are results for 16 molecules from PubChem BioAssay (Tox21).

“And” between values parts separate entries of the source, which are not always exact repeats. Equal entries are not always repeated. Inconclusive results are not listed. The source made the active and inactive calls. Unless noted, calls come from the whole dose curve; as a rule, active = well fitted curve in the direction sought with a large enough effect in the repeat runs; inconclusive = weak or mixed curves; inactive = no such curve, though single readings can be large; an effect the other way counts as inactive or inconclusive.

Assay [1] is described as follows: qHTS assay to identify aromatase inhibitors - cell viability counter screen (AID 743084).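 Note: cells stimulated with testosterone during compound exposure; nearly all actives have a fitted effect of over 55% in size.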
The target in assay [2] is Aryl hydrocarbon receptor (Homo sapiens) (UniProt P35869). The experiment in a line: qHTS assay to identify small molecule that activate the aryl hydrocarbon receptor (AhR) signaling pathway (AID 743085).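 For activation: HG2L7.5c1 human HepG2 liver cells with stably integrated DRE-driven firefly reporter; series mostly up to about 70 µM.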 Note: nearly all actives have a fitted effect of over 15% in size. Note: potency is the fitted concentration of half-maximal effect. An outline of the steps:
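HepG2 cells stably carrying a 20-DRE firefly luciferase reporter (HG2L7.5c1) treated with compound for 24 hr at 37C. Luciferase read by ONE-Glo luminescence, with CellTiter-Fluor viability read first.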
In general terms: Quantitative high-throughput screening tests each substance at several concentrations.

Assay [3] can be described thus: qHTS assay to identify small molecule that activate the aryl hydrocarbon receptor (AhR) signaling pathway - cell viability counter screen (AID 743086).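 Note: HepG2 liver cells carrying the AhR DRE luciferase reporter; series mostly up to about 70 µM; nearly all actives have a fitted effect of over 45% in size.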 The gist of the method: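 HepG2-AhR-luc (HG2L7.5c1) cells, 4000/well, treated 24 h at 37 C with compound; viability measured as CellTiter-Fluor fluorescence after 30 min in the same wells as the luciferase read.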

Assay [4] concerns the target Peroxisome proliferator-activated receptor gamma (Homo sapiens) (UniProt P37231). Kind of assay: qHTS assay to identify small molecule agonists of the peroxisome proliferator-activated receptor gamma (PPARg) signaling pathway (AID 743094; active = well fitted activation curve with a large enough effect in the signal ratio in the repeat runs, not every such curve was filed as active; the % refers to the signal ratio). The gist of the method:
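Reporter activation was scored by fluorescence of cleaved LiveBLAzer B/G substrate (1 h, room temperature) in PPARg-bla HEK293H cells previously treated 17 h at 37C with DMSO-dissolved compounds.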

Assay [5] shares this target. The experiment in a line: qHTS assay to identify small molecule antagonists of the peroxisome proliferator-activated receptor gamma (PPARg) signaling pathway (AID 743191; calls by dose curve; note: series mostly up to about 63 µM; nearly all actives have a fitted effect of over 30% in size). The gist of the method: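 GeneBLAzer PPARg UAS-bla HEK293H cells, 5 h post-plating, exposed to compounds 17 h at 37C. LiveBLAzer B/G FRET substrate added for 1 h at room temperature; beta-lactamase reporter read by fluorescence intensity.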

Assay [6] in a line: qHTS assay to identify small molecule antagonists of the peroxisome proliferator-activated receptor gamma (PPARg) signaling pathway - cell viability counter screen (AID 743194). Note: nearly all actives have a fitted effect of over 55% in size. An outline of the steps:
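Cytotoxicity counter screen in PPARg-bla HEK293H cells, same wells as reporter assay. Compounds plus 50 nM rosiglitazone (final) for 17 h at 37 C, then viability read by CellTiter-Glo luminescence.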

Assay [7] can be described thus: qHTS assay for small molecule agonists of the antioxidant response element (ARE) signaling pathway (AID 743202; active = well fitted activation curve with a large enough effect in the signal ratio in the repeat runs, not every such curve was filed as active; the % refers to the signal ratio; note: potency is the fitted concentration of half-maximal effect). An outline of the steps: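 HepG2 ARE-bla cells; 16 h treatment at 37 C; FRET-based beta-lactamase fluorescence read after 2 h substrate incubation at room temperature.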
Assay [8] is described as follows: qHTS assay for small molecule agonists of the antioxidant response element (ARE) signaling pathway - cell viability counter screen (AID 743203; calls by dose curve; note: nearly all actives have a fitted effect of over 55% in size). The gist of the method: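 Viability counter screen: stably transfected ARE-bla HepG2 line, 16 hrs compound exposure at 37C/5% CO2, ATP-based CellTiter-Glo luminescence measured in the reporter wells.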
A short description of assay [9]: qHTS assay for small molecule activators of the heat shock response signaling pathway - cell viability counter screen (AID 743209). Note: nearly all actives have a fitted effect of over 50% in size. Note: potency is the fitted concentration of half-maximal effect. The gist of the method:
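Viability of HSE-bla HeLa cells is measured with CellTiter-Glo in the wells already used for the reporter read. Compound exposure lasts 5 h at 37 C, and luminescence is read after 30 min at room temperature.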

A short description of assay [10]: qHTS assay for small molecule activators of the heat shock response signaling pathway (AID 743210; active = well fitted activation curve with a large enough effect in the signal ratio in the repeat runs, with a control signal flat, not every such curve was filed as active; the % refers to the signal ratio;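 note: HeLa cells with beta-lactamase reporter driven by heat shock elements; series mostly up to about 63 µM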). An outline of the steps: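 Following overnight attachment, HSE-bla HeLa cells received test compounds for 5 h at 37 C; beta-lactamase activity was then detected via FRET substrate fluorescence.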

Sequence of Aryl hydrocarbon receptor (Homo sapiens) (P35869 whole entry, looked up): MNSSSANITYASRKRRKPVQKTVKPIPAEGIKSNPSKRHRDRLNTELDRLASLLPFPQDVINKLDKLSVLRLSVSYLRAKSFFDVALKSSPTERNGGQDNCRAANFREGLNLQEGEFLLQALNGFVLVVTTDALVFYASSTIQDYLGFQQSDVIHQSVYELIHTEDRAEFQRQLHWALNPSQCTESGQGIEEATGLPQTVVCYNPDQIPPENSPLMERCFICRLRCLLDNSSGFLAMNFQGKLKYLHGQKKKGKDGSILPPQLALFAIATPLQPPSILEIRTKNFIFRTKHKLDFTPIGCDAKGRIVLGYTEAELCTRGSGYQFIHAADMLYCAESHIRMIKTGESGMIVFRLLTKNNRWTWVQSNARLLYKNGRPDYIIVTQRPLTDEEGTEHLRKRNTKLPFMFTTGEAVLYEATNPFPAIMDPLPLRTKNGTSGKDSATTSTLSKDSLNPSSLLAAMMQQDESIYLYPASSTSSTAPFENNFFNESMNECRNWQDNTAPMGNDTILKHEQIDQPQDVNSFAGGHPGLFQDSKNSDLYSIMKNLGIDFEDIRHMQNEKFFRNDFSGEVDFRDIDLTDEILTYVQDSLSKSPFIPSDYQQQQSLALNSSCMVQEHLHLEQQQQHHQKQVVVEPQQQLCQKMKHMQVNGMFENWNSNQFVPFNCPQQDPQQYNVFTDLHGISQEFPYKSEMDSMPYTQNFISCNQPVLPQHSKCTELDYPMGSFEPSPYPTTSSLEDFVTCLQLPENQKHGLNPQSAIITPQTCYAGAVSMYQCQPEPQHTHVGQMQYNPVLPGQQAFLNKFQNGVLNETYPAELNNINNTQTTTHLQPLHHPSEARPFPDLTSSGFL
Sequence of Peroxisome proliferator-activated receptor gamma (Homo sapiens) (P37231 whole entry, looked up): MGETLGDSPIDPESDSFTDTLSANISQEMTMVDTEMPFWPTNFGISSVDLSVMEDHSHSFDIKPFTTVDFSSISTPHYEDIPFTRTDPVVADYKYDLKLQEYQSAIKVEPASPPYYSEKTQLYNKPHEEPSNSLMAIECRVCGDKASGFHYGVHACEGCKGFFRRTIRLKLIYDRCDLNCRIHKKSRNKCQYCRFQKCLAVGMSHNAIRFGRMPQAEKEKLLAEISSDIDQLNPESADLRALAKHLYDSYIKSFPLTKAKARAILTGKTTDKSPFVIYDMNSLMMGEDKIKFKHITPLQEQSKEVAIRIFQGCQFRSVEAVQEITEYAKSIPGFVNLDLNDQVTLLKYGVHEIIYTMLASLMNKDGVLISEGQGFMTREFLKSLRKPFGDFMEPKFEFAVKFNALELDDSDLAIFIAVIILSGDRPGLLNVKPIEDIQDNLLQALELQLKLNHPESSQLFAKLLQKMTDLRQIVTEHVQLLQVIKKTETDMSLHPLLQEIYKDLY

For `c1ccc2[nH]cnc2c1`, the Potency result in [1], in assay [2], in assay [3], in assay [5], in [6] and in assay [7] was “inactive” each time. The Potency entry in [8] and in assay [9] was “inactive” each time. Also, the call in assay [4] and in assay [10] was inactive.
For `CC1Cc2ccccc2N1NC(=O)c1ccc(Cl)c(S(N)(=O)=O)c1` (stereo not given), the Potency entry in assay [1], in assay [2], in assay [3], in assay [5], in [6] and in assay [7] was “inactive” in each case. Moreover, the Potency result in assay [8] and in assay [9] was “inactive” each time. The molecule was called inactive in [4].
As for `COCC(=O)O`, the Potency result in [1], in assay [2], in [3], in [5], in assay [6] and in [7] was “inactive” throughout. The Potency result in [8] is “inactive”. The call in assay [4] and in [10] was inactive.
For `CCCCCCOC(C)=O`, the Potency result in assay [1], in assay [2], in assay [3], in [5], in assay [6] and in assay [7] was “inactive” each time. In assay [8], the Potency result was “inactive”. In assay [4], the call was inactive.
For the molecule `CCCCC(CC)COC(C)=O` (stereo not given), the Potency entry in assay [1], in assay [2], in assay [3], in assay [5], in [6] and in assay [7] was “inactive” each time. Also, in assay [8], the Potency result was “inactive”. For the same molecule, the molecule was classed as inactive in [4] and in assay [10].
As to `COCC(C)O` (stereo not given), the Potency entry in assay [1], in [2], in assay [3], in [5], in assay [6] and in assay [7] was “inactive” in each case. Also, in assay [8], the Potency result was “inactive”. For the same molecule, the outcome in [4] was inactive.
With `COC(=O)c1ccc(C(=O)OC)cc1`, the Potency result in assay [1], in [2], in assay [3], in assay [5], in [6] and in [7] was “inactive” in each case. Also, the Potency result in assay [8] and in [9] was “inactive” in each case. Besides, in [4], the molecule was classed as inactive.
Regarding `CCC(C)C=O` (stereo not given), the Potency entry in assay [1], in assay [2], in assay [3], in assay [5], in assay [6] and in assay [7] was “inactive” each time. Further, the Potency result in assay [8] and in assay [9] was “inactive” each time. For the same molecule, the molecule was called inactive in assay [4] and in assay [10].
On to `Clc1cc(Cl)c(Cl)cc1Cl`, for which the Potency entry in assay [1], in assay [2], in assay [3], in [5], in [6] and in assay [7] was “inactive” throughout. Besides, the Potency entry in [8] and in assay [9] was “inactive” each time. The molecule was called inactive in [4] and in assay [10].
`CN(C)c1cccc(O)c1`: the Potency entry in assay [1], in assay [3], in assay [5], in assay [6] and in [8] was “inactive” in each case. Further, the Potency is 15.6 µM (active) and 30.6 µM (active) in assay [2]; 55.3 µM (active) in assay [7]. Besides, the molecule was classed as inactive in assay [4] and in assay [10].
`OCC#CCO`: the Potency result in assay [1], in assay [2], in [3], in [5], in assay [6] and in [7] was “inactive” throughout. For the same molecule, the Potency result in assay [8] and in assay [9] was “inactive” throughout. The molecule was classed as inactive in assay [4] and in assay [10].
Regarding `CCCCCCC(C)(C)S`, the Potency result in assay [1], in assay [2], in [3], in assay [5], in assay [6] and in assay [7] was “inactive” in each case. Moreover, the Potency result in assay [8] and in assay [9] was “inactive” throughout. In addition, the molecule was classed as inactive in assay [4] and in assay [10].
As for `OC[C@@H](O)[C@@H](O)[C@H](O)[C@@H](O)CO`, the Potency entry in [1], in [2], in assay [3], in assay [5], in assay [6] and in assay [7] was “inactive” each time. For the same molecule, the Potency entry in assay [8] and in assay [9] was “inactive” in each case. For the same molecule, the outcome in assay [4] and in [10] was inactive.
For the molecule `C=C(C)C(=O)OCC(CC)(COC(=O)C(=C)C)COC(=O)C(=C)C`, the Potency entry in [1], in assay [2], in [3], in assay [5], in assay [6] and in assay [7] was “inactive” throughout. Moreover, in [8], the Potency entry is “inactive”. The result in assay [4] was inactive. Moreover, the Potency in assay [9] was 12.1 µM (active).
`CCOC(=O)/C=C\C(=O)OCC`: the Potency entry in [1], in [2], in [3], in assay [5], in [6] and in assay [7] was “inactive” in each case. Besides, the Potency entry in assay [8] and in assay [9] was “inactive” in each case. Moreover, the molecule was called inactive in [4] and in [10].
For the molecule `CC(C)(CO)COC(=O)C(C)(C)CO`, the Potency result in assay [1], in [2], in assay [3], in [5], in assay [6] and in assay [7] was “inactive” each time. Further, the Potency result in assay [8] and in [9] was “inactive” each time. Further, the outcome in assay [4] and in assay [10] was inactive.
